Entries with a potency or affinity are not part of this list. Records with an inconclusive call do not appear. Active and inactive are the calls of the source.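 The calls were made as follows: active = compounds lowering the FRET ratio whose fitted half-maximal concentration is at most twice their top tested dose; inconclusive = flat partial drop between 30 and 70 percent, or bad fit; inactive = the rest.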
Molecular target: Voltage-dependent L-type calcium channel subunit alpha-1D (Homo sapiens) (UniProt Q01668)
Sequence (Q01668 whole entry, looked up): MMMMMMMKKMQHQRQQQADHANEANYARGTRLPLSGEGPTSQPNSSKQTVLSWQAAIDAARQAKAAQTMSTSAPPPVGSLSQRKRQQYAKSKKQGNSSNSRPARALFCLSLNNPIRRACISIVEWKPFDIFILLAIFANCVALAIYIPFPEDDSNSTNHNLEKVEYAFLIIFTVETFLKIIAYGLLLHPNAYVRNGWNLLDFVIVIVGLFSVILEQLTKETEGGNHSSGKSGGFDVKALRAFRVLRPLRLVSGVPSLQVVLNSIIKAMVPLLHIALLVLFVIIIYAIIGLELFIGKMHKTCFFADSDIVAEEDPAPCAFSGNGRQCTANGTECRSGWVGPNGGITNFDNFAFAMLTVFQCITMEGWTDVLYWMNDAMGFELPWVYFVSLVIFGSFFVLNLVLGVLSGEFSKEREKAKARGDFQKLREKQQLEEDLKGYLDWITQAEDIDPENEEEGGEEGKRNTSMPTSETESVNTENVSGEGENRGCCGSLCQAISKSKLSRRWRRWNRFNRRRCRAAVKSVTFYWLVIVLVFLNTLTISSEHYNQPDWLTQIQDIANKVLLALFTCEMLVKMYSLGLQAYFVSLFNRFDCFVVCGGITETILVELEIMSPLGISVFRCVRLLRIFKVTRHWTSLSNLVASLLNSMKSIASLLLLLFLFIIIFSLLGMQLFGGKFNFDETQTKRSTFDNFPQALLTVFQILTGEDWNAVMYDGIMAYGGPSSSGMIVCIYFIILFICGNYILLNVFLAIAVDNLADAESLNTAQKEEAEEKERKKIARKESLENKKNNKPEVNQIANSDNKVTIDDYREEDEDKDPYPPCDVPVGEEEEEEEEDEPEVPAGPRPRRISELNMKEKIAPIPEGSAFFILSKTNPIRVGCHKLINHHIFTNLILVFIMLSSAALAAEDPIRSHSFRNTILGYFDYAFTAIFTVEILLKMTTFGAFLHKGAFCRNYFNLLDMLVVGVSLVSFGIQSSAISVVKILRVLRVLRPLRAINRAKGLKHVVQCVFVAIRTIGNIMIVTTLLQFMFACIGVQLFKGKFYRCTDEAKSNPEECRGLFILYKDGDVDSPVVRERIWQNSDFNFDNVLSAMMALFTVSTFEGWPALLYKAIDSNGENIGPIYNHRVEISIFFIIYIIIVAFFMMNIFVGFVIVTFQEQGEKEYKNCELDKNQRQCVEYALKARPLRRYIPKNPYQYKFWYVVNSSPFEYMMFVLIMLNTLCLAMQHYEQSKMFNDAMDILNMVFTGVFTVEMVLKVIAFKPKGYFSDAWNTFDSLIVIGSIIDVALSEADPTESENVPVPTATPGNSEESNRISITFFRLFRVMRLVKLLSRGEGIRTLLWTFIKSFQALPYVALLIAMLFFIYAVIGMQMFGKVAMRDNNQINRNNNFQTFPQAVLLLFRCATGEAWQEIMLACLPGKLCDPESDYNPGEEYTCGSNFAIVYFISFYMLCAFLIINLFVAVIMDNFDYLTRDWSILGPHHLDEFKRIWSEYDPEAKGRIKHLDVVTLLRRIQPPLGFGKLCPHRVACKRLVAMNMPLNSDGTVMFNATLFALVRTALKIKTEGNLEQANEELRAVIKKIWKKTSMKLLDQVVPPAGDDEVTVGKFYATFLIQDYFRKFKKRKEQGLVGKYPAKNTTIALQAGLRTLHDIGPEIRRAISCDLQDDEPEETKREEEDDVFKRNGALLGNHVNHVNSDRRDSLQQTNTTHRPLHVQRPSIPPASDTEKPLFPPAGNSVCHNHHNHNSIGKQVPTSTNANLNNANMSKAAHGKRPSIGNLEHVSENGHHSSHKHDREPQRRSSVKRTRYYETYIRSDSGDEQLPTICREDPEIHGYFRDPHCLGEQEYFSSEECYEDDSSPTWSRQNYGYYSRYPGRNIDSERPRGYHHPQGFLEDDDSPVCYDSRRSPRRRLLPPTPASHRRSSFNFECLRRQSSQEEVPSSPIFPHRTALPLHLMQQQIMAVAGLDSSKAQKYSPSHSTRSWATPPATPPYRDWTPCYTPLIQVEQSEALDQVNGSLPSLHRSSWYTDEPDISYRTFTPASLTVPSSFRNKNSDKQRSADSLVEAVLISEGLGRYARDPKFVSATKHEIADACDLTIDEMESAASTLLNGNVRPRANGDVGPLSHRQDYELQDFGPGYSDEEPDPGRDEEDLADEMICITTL
Experiment: inhibitors of CaV1.3 ICDI-IQ binding, dose response, cell-based, HEK293, YFP-IQ/CFP-ICDI FRET, cherry-picks (AID 1053205);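 also: 0% = median of neutral control wells and -100% = median of positive control wells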
Details: HEK293 YFP-IQ/CFP-ICDI FRET ratio, 10 min; series mostly up to 35 µM

outcome, inactive:
CCOC(=O)c1oc2c(CN3CCN(CCO)CC3)c(O)c(CC)cc2c(=O)c1-c1nc2ccccc2s1
O=C(COC(=O)c1cc(S(=O)(=O)N2CCCCC2)ccc1N1CCOCC1)c1ccccc1Cl
Cc1c(C(=O)NCc2ccc(Cl)c(Cl)c2)sc(=O)n1Cc1cccc(F)c1
Cc1cc(OC(=O)c2ccccc2Cl)ccc1N1C(=O)CCC1=O
O=c1[nH]c(Nc2ccccc2Cl)cc2ccccc12
CC1CC(C)CN(CCCNC(=O)CCC(=O)N2CC(C)Oc3ccccc32)C1 (configuration not stated)
CCCN1CCN(C(=O)c2ccc(CS(=O)c3ccc(Br)cc3)o2)CC1 (configuration not stated)
CC(C)(C)[C@H]1CCC(=O)N([C@H](CSc2ccccc2)Cc2ccccc2)CC1
NC(=O)c1cc([N+](=O)[O-])ccc1NCc1cccnc1
CSc1ccc(Cl)c(C(=O)N2CCOc3ccccc32)c1
CCc1cccc(OC2OC(CO)C(O)C(O)C2NC(C)=O)c1 (configuration not stated)
CC/C(C)=N\Nc1nc(-c2cc3cc(OC)ccc3oc2=O)cs1
COc1ccccc1C(=O)c1cc2ccc(O)cc2oc1=O
Cn1cccc1/C=N/NC(=O)c1sc2cc(Cl)ccc2c1Cl
CCc1ccccc1S(=O)(=O)Cc1ccc(C(=O)N2CCN(c3ccccc3OC)CC2)o1
CCCOc1ccccc1/C=C1\SC(N)=NC1=O
CCOc1ccc2nc(NCCCNC(=O)c3cc(OC)c(OC)c(OC)c3)c(C#N)cc2c1
CC(=O)c1cc2ccc(O)cc2oc1=O
S=c1[nH]c2ccc(Cc3ccc4[nH]c(=S)[nH]c4c3)cc2[nH]1
COc1c(Cl)cc(-c2noc(C)c2C(=O)NCc2ccc3c(c2)OCO3)cc1Cl
CCC(Sc1nc(N)c(NC(=O)c2ccc(OC)cc2)c(=O)[nH]1)C(=O)O (configuration not stated)
Cc1ccc(-c2nc3ccsc3c(=O)[nH]2)cc1
Cc1c(Nc2c3ccccc3nc3ccccc23)c(=O)n(-c2ccccc2)n1C
CC(=O)N=c1c(C#N)cc2c(=O)n3ccccc3nc2n1CCCOC(C)C
Cc1c(O)ccc2cc(S(=O)(=O)c3ccccc3)c(=O)oc12
CN1c2ccc(Cl)cc2C(=O)NC1C1CC=CCC1 (configuration not stated)
CCN(CC)Cc1c(O)c(Cl)cc2c(C)cc(=O)oc12
Cc1cc(=O)oc2cc(OC(=O)c3cncc(Br)c3)ccc12
CCOc1ccc2nc(NCCCNS(=O)(=O)c3ccc(C)cc3)c(C#N)cc2c1
CCOc1ccc2nc(NCCNC(=O)CC)c(C#N)cc2c1
O=C(O)c1cccc(Nc2nc(-c3cc4ccccc4oc3=O)cs2)c1
COc1ccccc1C1C2=C(CC(C)(C)CC2=O)N(CC(=O)O)C2=C1C(=O)CC(C)(C)C2
Cc1noc(C)c1-c1ccc(C(=O)NCCc2ccccc2)c2occc12
CC(C)CCN(CCC(C)C)CC(O)Cn1c2ccccc2c(=O)c2ccccc21 (configuration not stated)
O=C(NCc1nnnn1-c1ccc(Cl)cc1)C1CC(=O)N(c2ccc(F)cc2)C1 (configuration not stated)
O=[N+]([O-])c1cccc(Nc2c3ccccc3nc3ccccc23)c1

FRET change, negative = inhibition, inactive:
COc1ccc(CNC(=O)c2sc(=O)n(Cc3ccc(C)cc3)c2C)cc1OC 4.95% [at 8 µM]
